Results filed as inconclusive are left out. The source made the active and inactive calls. Unless noted, the call rests on the fitted dose curve; in most records, active means well fitted curve in the direction sought with a large enough effect in the repeat runs; inconclusive means weak or mixed curves; inactive means no such curve, though single readings can be large; an effect the other way counts as inactive or inconclusive.
Tests used:
[1] = qHTS assay to identify small molecule antagonists of the estrogen receptor alpha (ER-alpha) signaling pathway using the BG1 cell line in the presence of 0.1 nM 17-beta-estradiol - cell viability counter screen (AID 1259241); further: nearly all actives have a fitted effect of over 40% in size
Method in brief: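 The cell line endogenously expresses full-length ER-alpha and carries four EREs driving luciferase. Cells are cultured 5 days hormone-free, treated 22 hr with compounds and 0.1 nM estradiol, then viability is read by fluorescence.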

[2] = qHTS assay to identify small molecule antagonists of the androgen receptor (AR) signaling pathway using the MDA cell line in the presence of 0.5 nM R1881 - cell viability counter screen (AID 1259242); further: nearly all actives have a fitted effect of over 45% in size
Method in brief: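 R1881 at 0.5 nM final stimulated MDA-kb2 cells during 16 hr compound treatment at 37C. Cytotoxicity read: CellTiter-Fluor fluorescence after 30 min.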

[3] = target: Estrogen receptor (Homo sapiens) (UniProt P03372); assay: qHTS assay to identify small molecule antagonists of the estrogen receptor alpha (ER-alpha) signaling pathway using the BG1 cell line in the presence of 0.1 nM 17-beta-estradiol (AID 1259244); further: nearly all actives have a fitted effect of over 50% in size
Estrogen receptor (Homo sapiens), sequence (P03372 whole entry, looked up): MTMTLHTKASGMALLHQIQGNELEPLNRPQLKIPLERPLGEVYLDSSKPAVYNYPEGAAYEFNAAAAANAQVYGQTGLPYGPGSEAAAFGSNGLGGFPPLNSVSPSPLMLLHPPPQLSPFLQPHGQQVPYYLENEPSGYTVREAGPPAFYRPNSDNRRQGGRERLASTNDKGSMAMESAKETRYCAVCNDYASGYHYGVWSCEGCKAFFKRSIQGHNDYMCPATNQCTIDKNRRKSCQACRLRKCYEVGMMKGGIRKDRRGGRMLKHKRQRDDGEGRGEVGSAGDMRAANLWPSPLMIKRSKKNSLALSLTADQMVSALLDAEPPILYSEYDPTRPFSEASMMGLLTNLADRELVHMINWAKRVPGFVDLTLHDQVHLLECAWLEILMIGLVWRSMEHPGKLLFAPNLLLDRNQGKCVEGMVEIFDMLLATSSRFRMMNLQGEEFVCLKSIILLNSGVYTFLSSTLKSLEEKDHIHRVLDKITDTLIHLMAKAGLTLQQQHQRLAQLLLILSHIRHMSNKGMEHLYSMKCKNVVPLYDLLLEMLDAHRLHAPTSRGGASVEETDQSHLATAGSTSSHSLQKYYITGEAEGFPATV
Method in brief: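 VM7Luc4E2; 4xERE-luciferase; 0.1 nM E2 final; 22 h co-incubation, 37C; ONE-Glo luminescence after 30 min at room temperature.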

[4] = qHTS assay to identify small molecule phospholipidosis (PLD) inducers (AID 1259344; active means well fitted curve in the direction sought with a large enough effect; an effect the other way counts as inactive or inconclusive)
Method in brief: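 HepG2 cells grown on collagen I take up LipidTOX Red while exposed to compound for 24 h; after fixation they are imaged at 20x and pit metrics are extracted.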

[5] = qHTS assay to identify small molecule HDAC inhibitors (AID 1259364); further: potency means the concentration at half of the fitted maximal effect;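 further: wild-type HCT-116 cells with endogenous class I/II HDAC activity; nearly all actives have a fitted effect of over 45% in size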; on activity change, negative = inhibition: top concentration of the series differs between compounds
Method in brief: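 Relative class I and II HDAC activity is taken from the luminogenic signal in HCT-116 cells, with compound exposure 2 hr and reagent development 30 min at room temperature.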

[6] = qHTS assay to identify small molecule HDAC inhibitors - cell viability counter screen (AID 1259365); further: series mostly up to about 92 µM; nearly all actives have a fitted effect of over 50% in size
Method in brief: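 Viability readout: CellTiter-Glo luminescence. Wild-type HCT-116 cells, 2hr compound treatment following overnight attachment at 37 C.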

[7] = qHTS assay to identify small molecule agonists of the sonic hedgehog signaling (Shh) pathway - cell viability counter screen (AID 1259366); further: nearly all actives have a fitted effect of over 50% in size
Method in brief: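 Viability measured fluorometrically (CellTiter-Fluor, 1hr, 37C) in 3T3 Gli1-Luc reporter cells after 23hr compound exposure within a 24hr incubation at 37C/5% CO2.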

[8] = qHTS assay to identify small molecule antagonists of the sonic hedgehog signaling (Shh) pathway (AID 1259369; calls by dose curve; further: nearly all actives have a fitted effect of over 45% in size; further: potency means the concentration at half of the fitted maximal effect)
Method in brief: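 Conditioned medium drives Shh signalling in 3T3Gli1-Luc cells; compounds in DMSO co-applied, 24hr at 37 C, then luciferase luminescence.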

[9] = qHTS assay to identify small molecule agonists of the androgen receptor (AR) signaling pathway in the presence of an antagonist - cell viability counter screen (AID 1259379);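 further: MDA-kb2 human breast cancer cells carrying an MMTV luciferase reporter; series mostly up to about 92 µM; nearly all actives have a fitted effect of over 25% in size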
Method in brief: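 A CellTiter-Fluor read-out measured viability of MDA-kb2 reporter cells (MMTV promoter with AR and GR response elements). Treatment: nilutamide 3.0uM final with compounds at 15 concentrations, 16 hr, 37C, 0% CO2.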

[10] = qHTS assay to identify small molecule antagonists of the estrogen receptor beta (ER-beta) signaling pathway - cell viability counter screen (AID 1259382); further: series mostly up to about 92 µM; nearly all actives have a fitted effect of over 55% in size
Method in brief: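 Agonist-stimulated (1nM E2) ER-beta-UAS-bla HEK293T cells are incubated with library compounds for 16 hr at 37C. Cell viability is then assessed in the reporter-assay wells by adding CellTiter-Glo and reading luminescence after 30 min.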

[11] = target: Estrogen receptor (Homo sapiens) (UniProt P03372); assay: qHTS assay to identify small molecule agonists of the estrogen receptor alpha (ER-alpha) signaling pathway in the presence of an antagonist (AID 1259383; calls by dose curve; further: top concentration of the series differs between compounds; nearly all actives have a fitted effect of over 15% in size)
Method in brief: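 Using VM7Luc4E2 cells seeded 24hr before treatment, antagonist ICI-182,780 (10.0nM final) was added, followed by compounds at 15 concentrations. Plates incubated 22hr; ONE-Glo luminescence quantified reporter activity.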

[12] = qHTS assay to identify small molecule agonists or antagonists of the thyroid stimulating hormone receptor (TSHR) signaling pathway - wild type cell line counter screen (AID 1259384; calls by dose curve)
Method in brief: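 Wild-type HEK293 cells were plated 18 h at 37 C/5% CO2, pin-dosed with compound plus Ro20-1724 medium, held 30 min at room temperature, then given cAMP-d2 and anti-cAMP-cryptate; fluorescence was read after 1 h. Fifteen concentrations, triplicate.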

[13] = target: Thyrotropin receptor (Homo sapiens) (UniProt P16473); assay: qHTS assay to identify small molecule antagonists of the thyroid stimulating hormone receptor (TSHR) signaling pathway (AID 1259385; calls by dose curve; further: nearly all actives have a fitted effect of over 20% in size; further: potency means the concentration at half of the fitted maximal effect)
Thyrotropin receptor (Homo sapiens), sequence (P16473 whole entry, looked up): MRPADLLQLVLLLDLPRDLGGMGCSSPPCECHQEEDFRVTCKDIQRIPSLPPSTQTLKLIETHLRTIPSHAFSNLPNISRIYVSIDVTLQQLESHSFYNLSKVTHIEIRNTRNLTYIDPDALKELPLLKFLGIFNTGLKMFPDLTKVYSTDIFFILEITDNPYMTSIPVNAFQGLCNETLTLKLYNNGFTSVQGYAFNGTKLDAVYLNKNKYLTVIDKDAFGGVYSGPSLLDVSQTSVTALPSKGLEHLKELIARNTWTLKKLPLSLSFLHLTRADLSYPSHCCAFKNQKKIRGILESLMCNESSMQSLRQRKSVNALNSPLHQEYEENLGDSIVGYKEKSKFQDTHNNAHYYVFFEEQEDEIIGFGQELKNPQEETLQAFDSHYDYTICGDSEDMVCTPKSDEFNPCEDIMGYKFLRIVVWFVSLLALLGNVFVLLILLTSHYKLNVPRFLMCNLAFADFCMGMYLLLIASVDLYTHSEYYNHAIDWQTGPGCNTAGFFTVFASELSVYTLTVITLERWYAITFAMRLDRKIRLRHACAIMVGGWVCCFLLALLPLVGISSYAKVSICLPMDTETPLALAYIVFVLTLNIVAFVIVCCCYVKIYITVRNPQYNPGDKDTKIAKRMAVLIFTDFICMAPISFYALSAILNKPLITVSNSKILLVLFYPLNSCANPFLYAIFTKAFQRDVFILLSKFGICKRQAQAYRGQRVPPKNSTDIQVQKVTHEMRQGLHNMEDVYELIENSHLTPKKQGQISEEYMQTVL
Method in brief: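 TSHR-HEK293 cells were plated and held 18 h at 37C/5% CO2, then given compound plus Ro20-1724 and stimulated with TSH at 1.5 ng/mL final. After 30 min at room temperature, cAMP was detected with cAMP-d2/anti-cAMP-cryptate (1 h) by fluorescence.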

[14] = qHTS assay to identify small molecule antagonists of the sonic hedgehog signaling (Shh) pathway - cell viability counter screen (AID 1259367); further: nearly all actives have a fitted effect of over 55% in size
Method in brief: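 After a 4 hr settling period, 3T3 Gli1-Luc cells were treated with DMSO-dissolved chemicals and conditioned medium, kept 24 hr at 37C in 5% CO2, and assayed for viability by CellTiter-Fluor fluorescence following 1 hr reagent incubation.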

[15] = qHTS assay to identify small molecule agonists of the sonic hedgehog signaling (Shh) pathway (AID 1259368; calls by dose curve;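 further: NIH/3T3-derived 3T3Gli1-Luc cells carrying a stable Gli1-driven firefly luciferase reporter; series mostly up to about 92 µM; nearly all actives have a fitted effect of over 15% in size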)
Method in brief: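 Mouse fibroblast (NIH/3T3) reporter cells with stably integrated Gli1-Luc were treated 24 hr with compound; firefly luciferase luminescence served as the read-out.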

[16] = target: Estrogen receptor beta (Homo sapiens) (UniProt Q92731); assay: qHTS assay to identify small molecule agonists of the estrogen receptor beta (ER-beta) signaling pathway (AID 1259377; active means well fitted activation curve with a large enough effect in the signal ratio in the repeat runs, not every such curve was filed as active; the % refers to the signal ratio)
Estrogen receptor beta (Homo sapiens), sequence (Q92731 whole entry, looked up): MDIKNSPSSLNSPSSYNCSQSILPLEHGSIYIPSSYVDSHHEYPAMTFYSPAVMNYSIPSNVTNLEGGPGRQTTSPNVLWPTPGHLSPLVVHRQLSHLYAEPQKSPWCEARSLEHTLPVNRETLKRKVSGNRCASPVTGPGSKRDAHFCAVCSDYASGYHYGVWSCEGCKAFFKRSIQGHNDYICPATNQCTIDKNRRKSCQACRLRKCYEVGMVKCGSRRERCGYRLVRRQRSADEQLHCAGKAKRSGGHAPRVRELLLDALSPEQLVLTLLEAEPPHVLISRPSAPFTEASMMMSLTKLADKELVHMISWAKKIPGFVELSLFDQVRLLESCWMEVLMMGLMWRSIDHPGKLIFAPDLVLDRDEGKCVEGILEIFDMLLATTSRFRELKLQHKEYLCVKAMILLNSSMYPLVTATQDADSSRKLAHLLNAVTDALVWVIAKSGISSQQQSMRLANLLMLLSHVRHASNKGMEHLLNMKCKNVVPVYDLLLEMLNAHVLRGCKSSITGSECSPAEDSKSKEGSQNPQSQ
Method in brief: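 A UAS-controlled beta-lactamase reporter in ER-beta-UAS-bla HEK293T cells reports receptor activation. Compounds act for 16 hr at 37C in 2% charcoal-stripped serum, and a FRET substrate is read by fluorescence after 2 hours.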

[17] = target: Estrogen receptor beta (Homo sapiens) (UniProt Q92731); assay: qHTS assay to identify small molecule antagonists of the estrogen receptor beta (ER-beta) signaling pathway (AID 1259378; active means well fitted inhibition curve with a large enough effect in the signal ratio in the repeat runs, not every such curve was filed as active; the % refers to the signal ratio)
Method in brief: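 ER-beta-UAS-bla HEK293T (GripTite) cells in 2% charcoal-stripped FBS medium were preincubated 6 hr at 37C, dosed with compound, then stimulated with 1 nM E2 (final) for 16 hr; beta-lactamase reporter read by B/G FRET fluorescence after 2 hr substrate loading.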

[18] = qHTS assay to identify small molecule agonists of the estrogen receptor beta (ER-beta) signaling pathway - cell viability counter screen (AID 1259380); further: nearly all actives have a fitted effect of over 30% in size; further: potency means the concentration at half of the fitted maximal effect
Method in brief: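 Cells used were ER-beta-UAS-bla HEK293T in medium with 2% charcoal-stripped FBS. They were treated for 16 hr at 37C. Viability came from CellTiter-Glo luminescence.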
On the % scale 0 is the no-effect control and ±100 the full control effect.

CC(CCc1ccccc1)NC(C)C(O)c1ccc(O)cc1 (stereo not given)
inactive: outcome [1] | outcome [2] | Potency [3] | outcome [4] | Potency [5] | outcome [6] | Potency [7] | Potency [8] | Potency [9] | Potency [10] | Potency [11] | Potency [12] | Potency [13]

O=C1c2ccccc2C(=O)c2ccccc21
inactive: activity change, negative = cytotoxicity [1] 0.424% [at 19 µM] | viability change, negative = cytotoxic [2] 3.34% [at 19 µM] | activity change, negative = inhibition [3] 34.1% [at 19 µM] | outcome [4] | activity change, negative = cytotoxicity [6] -0.295% [at 19 µM] | viability change, negative = cytotoxic [7] 1.77% [at 19 µM] | viability change, negative = cytotoxic [14] -0.095% [at 19 µM] | activity change [15] 1.5% [at 18.9 µM] | activity change, negative = inhibition [8] 17.7% [at 19 µM] | activation [16] 1.09% [at 19 µM] | activity, negative = inhibition [17] 0.94% [at 19 µM] | activity change, negative = cytotoxicity [9] -1.61% [at 19 µM] | activity change, negative = cytotoxicity [18] 3.21% [at 19 µM] | activity change, negative = cytotoxicity [10] -0.678% [at 19 µM] | activation [11] 5.54% [at 19 µM] | cAMP activity change [12] -4.84% [at 18.9 µM, stronger effect = higher value] | activity change, negative = inhibition [13] -0.629% [at 19 µM]
active: Potency [5] 3.66 µM

[O]=[Cd]
inactive: outcome [1] | outcome [2] | Potency [3] | outcome [4] | Potency [5] | outcome [6] | Potency [7] | Potency [14] | outcome [15] | Potency [8] | Potency [9] | Potency [18] | Potency [10] | Potency [11] | Potency [12] | Potency [13]

CC1(C)C(=O)NC(=O)NC1=O
inactive: outcome [1] | outcome [2] | Potency [3] | Potency [5] | outcome [6] | Potency [7] | Potency [14] | outcome [15] | Potency [8] | outcome [16] | Potency [17] | Potency [9] | Potency [18] | Potency [10] | Potency [11] | Potency [12] | Potency [13]

CCOP(=S)(OCC)SCSc1ccc(Cl)cc1
inactive: outcome [1] | outcome [2] | Potency [3] | PLD induction [4] -3.38% [at 7.66 µM] | Potency [5] | outcome [6] | Potency [7] | Potency [14] | Potency [8] | outcome [16] | Potency [17] | Potency [9] | Potency [10] | Potency [11]
active: Potency [13] 30.6 µM

CC(C)NCC(O)c1ccc(N)c(C#N)c1 (stereo not given)
inactive: outcome [1] | outcome [2] | Potency [3] | outcome [4] | Potency [5] | outcome [6] | Potency [7] | Potency [14] | outcome [15] | Potency [8] | Potency [9] | Potency [18] | Potency [10] | Potency [11] | Potency [13]

CCC1(c2ccccc2)C(=O)NC(=O)NC1=O
inactive: outcome [1] | outcome [2] | Potency [3] | outcome [4] | Potency [5] | outcome [6] | Potency [7] | Potency [14] | Potency [8] | outcome [16] | Potency [17] | Potency [9] | Potency [10] | Potency [11] | Potency [12] | Potency [13]

ClCC(Cl)(Cl)Cl
inactive: outcome [1] | outcome [2] | Potency [3] | Potency [5] | outcome [6] | Potency [7] | Potency [14] | outcome [15] | Potency [8] | outcome [16] | Potency [17] | Potency [9] | Potency [18] | Potency [10] | Potency [11]

CN1CCC(N(Cc2ccccc2)c2ccccc2)CC1
inactive: outcome [1] | outcome [2] | Potency [3] | Potency [5] | outcome [6] | Potency [7] | Potency [14] | outcome [15] | outcome [16] | Potency [9] | Potency [11] | Potency [12] | Potency [13]
active: Potency [8] 18.8 µM | Potency [18] 13.3 µM

CCN(Cc1ccc(Cl)nc1)/C(=C/[N+](=O)[O-])NC
inactive: outcome [1] | outcome [2] | Potency [3] | outcome [4] | Potency [5] | outcome [6] | Potency [7] | Potency [14] | Potency [8] | Potency [17] | Potency [9] | Potency [18] | Potency [10] | Potency [11] | Potency [12] | Potency [13]

COc1cc2c(cc1OC)[C@@]13CCN4CC5=CCO[C@H]6CC(=O)N2[C@H]1[C@H]6[C@H]5C[C@H]43
inactive: outcome [1] | outcome [2] | Potency [3] | outcome [4] | Potency [5] | outcome [6] | outcome [15] | Potency [9] | Potency [10] | Potency [11] | Potency [12] | Potency [13]

C=C(C)CN(CC)c1c([N+](=O)[O-])cc(C(F)(F)F)cc1[N+](=O)[O-]
inactive: outcome [1] | outcome [2] | Potency [3] | Potency [5] | outcome [6] | Potency [7] | Potency [14] | outcome [15] | Potency [8] | outcome [16] | Potency [17] | Potency [9] | Potency [18] | Potency [10] | Potency [11]

CC(C)(C)C(=O)C(Oc1ccc(Cl)cc1)n1cncn1 (stereo not given)
inactive: outcome [1] | outcome [2] | Potency [3] | Potency [5] | outcome [6] | Potency [7] | Potency [14] | outcome [15] | Potency [8] | outcome [16] | Potency [17] | Potency [9] | Potency [10] | Potency [11]

CS(=O)(=O)c1cc(C(F)(F)F)ccc1C(=O)c1cnoc1C1CC1
inactive: outcome [1] | outcome [2] | Potency [3] | Potency [5] | outcome [6] | Potency [7] | Potency [14] | outcome [15] | Potency [8] | outcome [16] | Potency [17] | Potency [9] | Potency [10] | Potency [11] | Potency [13]

CCOP(=S)(OCC)Oc1cc(-c2ccccc2)on1
inactive: outcome [1] | outcome [2] | Potency [3] | Potency [5] | outcome [6] | Potency [7] | Potency [14] | outcome [15] | Potency [8] | outcome [16] | Potency [17] | Potency [9] | Potency [10] | Potency [11] | Potency [12]

O=C1OC(c2ccc(O)c(S(=O)(=O)O)c2)(c2ccc(O)c(S(=O)(=O)O)c2)c2c(Br)c(Br)c(Br)c(Br)c21
inactive: outcome [1] | outcome [2] | Potency [3] | outcome [4] | Potency [5] | outcome [6] | Potency [7] | outcome [15] | Potency [8] | outcome [16] | Potency [17] | Potency [9] | Potency [18] | Potency [10] | Potency [11] | Potency [13]

CCOC(=O)/C=C(C)/C=C/C[C@@H](C)CCCC(C)C
active: Potency [18] 43.3 µM
inactive: outcome [1] | outcome [2] | Potency [3] | outcome [4] | Potency [5] | outcome [6] | Potency [7] | Potency [14] | outcome [15] | Potency [9] | Potency [11]

Source: PubChem BioAssay (Tox21)
